From PubChem BioAssay
Results filed as inconclusive are left out. Calls of active or inactive are those of the source.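 How the source made its calls, unless noted: active means RAM network inhibition above 8.4% in each of two replicates, 3 SD over the compound average; inconclusive means above 8.4% inhibition in only one replicate; inactive means 8.4% inhibition or less in each replicate.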

Columns and labels:
[1] = Her2 expression decrease, cell viability multiplex – SKBR3 breast tumor cells, AlphaScreen, ATP viability, primary screen (AID 461;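 active means Her2 level under about 52% in both replicate screens, with viability over 70% of control, limit read from the data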;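 on Her2 level: lower value means less Her2 protein in the cells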;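 on viability: percent of carrier control wells set as 100% viability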); settings: SKBR3 Her2 protein level, 18-24 h, measured here: SKBR3 viability, ATP luminescence, at 10 µM
[2] = molecular target: Receptor tyrosine-protein kinase erbB-2 (Homo sapiens) (UniProt P04626); test: as above; settings: 18-24 h, at 10 µM, stronger effect = lower value
[3] = reduced viability of SK-BR-3 breast cancer cells – cell-based, 24 h, human, pilot screen (AID 572;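 active means viability at or below 10% of carrier control in both of two separate runs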;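 further: compound exposure lasted between 18 and 24 h rather than exactly 24 h; 100% = carrier-treated control wells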); settings: SK-BR-3 viability, CellTiter-Glo luminescence, at 10 µM, stronger effect = lower value
[4] = HUVEC growth inhibition – cell-based, human, primary screen (AID 575;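 active means viability at or below 30% in both replicate assays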;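 further: 100% = median of untreated cell wells with 0.1% DMSO on each plate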); settings: HUVEC proliferation, CellTiter-Glo luminescence, 72 h; at 10 µM; stronger effect = lower value
[5] = H69AR cell proliferation blockers – human, duplicate replicates, primary screen (AID 580;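 active means viability at or under a set limit in both replicates, limit being median viability minus 3 SD, cut at about 48% in these data, passing the limit was not always enough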;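 further: 100% = mean luminescence of untreated wells and 0% = no signal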); settings: H69AR lung tumor cells viability, ATP luminescence, 72 h; at 10 µM; stronger effect = lower value
[6] = MRP1 drug-resistance reversers in H69AR cells – cell-based, doxorubicin co-treatment, pilot screen (AID 601;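 active means viability loss from added drug above about 55%, and viability with drug at most 40%, in both replicates, limit read from the data, passing the limit was not always enough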); settings: CellTiter-Glo, 72 h, at 10 µM; for differential viability (reversal): stronger effect = higher value
[7] = yeast transport mutant growth inhibition pilot in 384-well plates, post-Golgi transport modulator project (AID 636; in the data active means inhibition above about 31%); settings: absorbance 615 nm, about 18 h, stronger effect = higher value
[8] = growth suppression of yeast trafficking mutant, preliminary HTS, modulators of trafficking downstream of Golgi apparatus project, 1536-format plate, OD 615 nm (AID 637; in the data active means inhibition above about 30%); settings: yeast transport mutant growth, absorbance 615 nm, 18 h; stronger effect = higher value
[9] = S. cerevisiae growth inhibition in permissive medium (OD615), pilot counter-assay for S. cerevisiae lifespan shortening project, permissive growth control (AID 705;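 active means growth inhibition above 25% in both replicates, a cutoff set 3 SD above the mean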); settings: OD615, 24 h, at 10 µM, stronger effect = higher value
[10] = S. cerevisiae growth inhibition in restrictive medium, OD615, pilot screen, restrictive growth control, yeast lifespan reduction project (AID 706;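 active means growth inhibition above a set limit, 3 SD over mean compound inhibition, in both replicates, cut at about 43% in these data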;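 further: modified DeaD lifespan yeast strain shifted to restrictive glucose medium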); settings: OD615, 48 h, at 10 µM, stronger effect = higher value
[11] = doxorubicin toxicity protection in MRP-1 cells – H69AR cells, CellTiter-Glo, duplicate, MRP-1 activator project, pilot screen (AID 807;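 active means viability increase at or above a cutoff of the median across tested compounds plus 3 SD, cut at about 8.5% in these data, passing the limit was not always enough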;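 further: compound pretreatment 18-22 h then 72 h combined with doxorubicin; 0% = doxorubicin alone and 100% = vehicle without doxorubicin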); settings: H69AR viability with doxorubicin, CellTiter-Glo luminescence; at 10 µM; stronger effect = higher value
[12] = viability of HCT116 without oncogenic beta-catenin – human colon tumor cells, pilot screen (AID 823;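 active means cell viability at or below a set limit in both duplicate runs, the limit being the all-compound median minus 4 SD, cut at about 23% in these data, passing the limit was not always enough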;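 further: 0% = wells killed by 20 µM Hyamine and 100% = untreated DMSO cell wells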); settings: HCT116 beta-catenin knockout viability, CellTiter-Glo, 60 h; at 10 µM; stronger effect = lower value
[13] = viability of PTEN-null HCT116 cells – cell-based, HCT116 clonal line, CellTiter-Glo, pilot screen (AID 824;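 active means viability at or below 27.92% in each of two runs, the all-compound median minus 4 SD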;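 further: 0% = 20 µM Hyamine control and 100% = vehicle cell control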); settings: HCT116 PTEN-deleted viability, 60 h, at 10 µM, stronger effect = lower value
[14] = RAM pathway blockade in budding yeast – dse1pr::URA3 reporter, 5-FOA selection, pilot screen (AID 869;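 active means inhibition over a set limit, the all-compound mean plus 3 SD, in both replicate runs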;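 further: 0% = DMSO wells with no growth and 100% = 10 µM 1-NA-PP1 with full growth; RAM network block rescues cells from 5-FOA so hits raise OD615 growth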); settings: S. cerevisiae dse1pr::URA3 5-FOA growth, OD615, 2 d; at 10 µM; stronger effect = higher value; strain carries analog-sensitive mutant Cbk1 kinase
[15] = RAM signaling pathway blockade in yeast – S. cerevisiae, Pdr1DBD-CYC8 efflux-inhibited sensitized strain, primary screen (AID 1298);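 further: 0% = DMSO untreated cells without growth and 100% = 10 µM 1-NA-PP1 full growth; higher means more yeast growth rescued from 5-FOA killing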; settings: S. cerevisiae cbk1-as DSE1-URA3 strain, 5-FOA growth OD615, 2 d; at 50 µM; stronger effect = higher value
[16] = H69AR cells + 2 uM doxorubicin, measured here: viability with 2 uM doxorubicin, stronger effect = lower value
[17] = H69AR cells, compound alone cytotoxicity

Sequence of Receptor tyrosine-protein kinase erbB-2 (Homo sapiens) (P04626 whole entry, looked up): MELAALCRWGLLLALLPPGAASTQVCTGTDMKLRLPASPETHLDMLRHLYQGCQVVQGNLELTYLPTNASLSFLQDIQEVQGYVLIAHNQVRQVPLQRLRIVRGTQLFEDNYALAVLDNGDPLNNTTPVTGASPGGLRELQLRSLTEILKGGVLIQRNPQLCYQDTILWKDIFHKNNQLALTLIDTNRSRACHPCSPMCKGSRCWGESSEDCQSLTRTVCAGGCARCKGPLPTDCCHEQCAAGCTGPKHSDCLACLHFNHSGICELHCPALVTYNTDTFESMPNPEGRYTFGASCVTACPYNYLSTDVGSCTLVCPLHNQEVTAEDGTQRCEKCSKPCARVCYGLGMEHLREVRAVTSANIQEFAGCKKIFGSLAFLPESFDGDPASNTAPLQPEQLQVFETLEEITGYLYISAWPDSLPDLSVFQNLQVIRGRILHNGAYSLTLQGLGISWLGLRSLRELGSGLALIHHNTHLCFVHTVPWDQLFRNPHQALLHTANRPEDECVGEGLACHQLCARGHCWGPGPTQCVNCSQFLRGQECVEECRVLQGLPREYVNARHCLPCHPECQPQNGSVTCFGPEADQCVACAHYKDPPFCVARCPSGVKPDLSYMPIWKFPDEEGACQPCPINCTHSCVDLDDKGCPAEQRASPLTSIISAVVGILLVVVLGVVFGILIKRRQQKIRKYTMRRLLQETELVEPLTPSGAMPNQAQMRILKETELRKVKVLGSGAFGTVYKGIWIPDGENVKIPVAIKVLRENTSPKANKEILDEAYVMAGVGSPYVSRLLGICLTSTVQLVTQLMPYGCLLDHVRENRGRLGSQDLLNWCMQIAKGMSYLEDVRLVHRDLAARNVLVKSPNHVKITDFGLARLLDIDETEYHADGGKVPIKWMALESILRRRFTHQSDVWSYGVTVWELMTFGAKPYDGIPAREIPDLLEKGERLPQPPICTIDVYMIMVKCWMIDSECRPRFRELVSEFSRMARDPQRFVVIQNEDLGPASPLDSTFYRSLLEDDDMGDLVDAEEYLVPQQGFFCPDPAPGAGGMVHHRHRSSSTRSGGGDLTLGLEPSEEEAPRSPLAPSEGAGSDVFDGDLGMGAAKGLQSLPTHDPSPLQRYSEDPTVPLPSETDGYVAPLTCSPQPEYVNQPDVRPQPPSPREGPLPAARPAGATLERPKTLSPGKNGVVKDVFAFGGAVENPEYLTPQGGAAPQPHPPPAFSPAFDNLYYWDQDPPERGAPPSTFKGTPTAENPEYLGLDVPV

Compound | viability [1] [%] | Her2 level [2] | viability [3] | viability [4] | viability [5] | differential viability (reversal) ([6]; H69AR cells + 2 uM doxorubicin) | viability [6, 16] [%] | viability [6, 17] [%] | inhibition [7] | inhibition [8] | growth inhibition [9] | growth inhibition [10] | viability increase [11] | viability [12] | viability [13] | inhibition [14] | RAM network inhibition [15]
COc1cccc(CNC(=O)Cn2c(=O)oc3ccccc32)c1OC | 110 | 99% (inactive) | 110% (inactive) | 89.8% (inactive) | 92.3% (inactive) | 0.115% (inactive) | 92.2 | 92.3 | -6.27% (inactive) | -0.67% (inactive) | -9.48% (inactive) | -12.4% (inactive) | -0.35% (inactive) | 104% (inactive) | 91% (inactive) | 0.75% (inactive) | -0.26% (inactive)
COc1ccc(C2CC(c3ccc(OC)cc3)n3nc(N)nc3N2)cc1 (stereo not drawn) | 97.5 | 98% (inactive) | 97.5% (inactive) | 88% (inactive) | 82.2% (inactive) | -2.91% (inactive) | 85.1 | 82.2 | 0.77% (inactive) | 0.17% (inactive) | 7.76% (inactive) | 16.3% (inactive) | 0.09% (inactive) | 105% (inactive) | 98.1% (inactive) | 1.62% (inactive) | 3.07% (inactive)
Cc1cc(N)n2nc(-c3ccccc3)cc2n1 | 95 | 71% (inactive) | 95% (inactive) | 57.4% (inactive) | 80.1% (inactive) | 11.5% (inactive) | 68.5 | 80.1 | -1.82% (inactive) | -0.33% (inactive) | -14.1% (inactive) | -13.9% (inactive) | -3.46% (inactive) | 65.1% (inactive) | 65.3% (inactive) | 1.33% (inactive) | 4.23% (inactive)
COc1ccc(NC(=O)CN(c2cc(C)cc(C)c2)S(=O)(=O)c2c(C)noc2C)cc1OC | 89 | 73% (inactive) | 89% (inactive) | 110% (inactive) | 88.2% (inactive) | 14.6% (inactive) | 73.6 | 88.2 | 0.26% (inactive) | -1.67% (inactive) | -9.49% (inactive) | -4.85% (inactive) | -2.49% (inactive) | 89% (inactive) | 92.5% (inactive) | 3.25% (inactive) | 5.58% (inactive)
